From PubChem BioAssay (NCI)
The panel holds about 79,000 compounds, 15% with a hit somewhere; the sample as a whole holds those more often. Unmarked numbers belong to inactive results. Calls of active or inactive are those of the source. No stated cut-off is given here; in the data, active means growth inhibition above about 70%; inactive means the rest.

What was measured:
[1] = NCI Yeast Anticancer Drug Screen. Data for the rad50 strain (AID 155);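 further: 0% = growth of vehicle-only cultures of the same strain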; settings: S. cerevisiae rad50 strain growth inhibition, active compounds read high
Summary of the method: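 Vehicle-treated cultures provide the reference for the growth inhibition reported for compound-exposed, repair-deficient yeast.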

[2] = NCI Yeast Anticancer Drug Screen. Data for the mec2-1 strain (AID 157); settings: S. cerevisiae mec2-1 strain, active compounds read high
Summary of the method: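 Growth inhibition is read against vehicle-treated controls after compound exposure of the mec2-1 yeast strain, which is defective in DNA damage repair or cell cycle control.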

[3] = NCI Yeast Anticancer Drug Screen. Data for the sgs1 mgt1 strain (AID 161);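 further: 0% = growth of cultures given vehicle only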; settings: S. cerevisiae sgs1 mgt1 strain, active compounds read high
Summary of the method: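 Yeast cells carrying a defined DNA-repair defect were exposed to test compounds. Growth inhibition was measured relative to vehicle-treated controls.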

[4] = NCI Yeast Anticancer Drug Screen. Data for the cln2 rad14 strain (AID 165);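 further: 0% = growth equal to vehicle treated cultures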; settings: S. cerevisiae cln2 rad14 strain, active compounds read high
Summary of the method: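 Growth inhibition, relative to vehicle-treated controls, is the read-out. The test organism is a yeast strain with defined genetic alterations, cln2 rad14.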

[5] = NCI Yeast Anticancer Drug Screen. Data for the bub3 strain (AID 167); settings: S. cerevisiae bub3 mutant strain, active compounds read high
Summary of the method: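 Mutant yeast screening strain plus compound; vehicle-treated cultures serve as the 0% inhibition reference.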

[6] = NCI Yeast Anticancer Drug Screen. Data for the mlh1 rad18 strain (AID 175); settings: S. cerevisiae mlh1 rad18 strain growth inhibition, active compounds read high
Summary of the method: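 Cells of a genetically altered yeast strain, deficient in DNA damage repair, were treated with compound. Their growth was then compared with that of vehicle-treated cultures to give inhibition.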

[7] = at 5.0 µM (retest, dose inferred, filed as 0.5)
[8] = at 50.0 µM (retest, dose inferred, filed as 5.0)

Q: With `NC(c1ccccc1)P(=O)(OCc1ccc([N+](=O)[O-])cc1)OCc1ccc([N+](=O)[O-])cc1` (configuration not stated) as the molecule, how does the growth inhibition [1, 7] read?
A: 15%

Q: What about the growth inhibition [1, 8] of the same molecule?
A: 15%

Q: And the growth inhibition ([1]; at 50.0 µM)?
A: 57.2%

Q: What about the growth inhibition [2, 7] of the same molecule?
A: -4%

Q: And the growth inhibition [2, 8]?
A: -4%

Q: And the growth inhibition ([2]; at 50.0 µM)?
A: 33.6%

Q: What about the growth inhibition [3, 7] of the same molecule?
A: -3%

Q: And the growth inhibition [3, 8]?
A: -3%

Q: And the growth inhibition ([3]; at 50.0 µM)?
A: 72.3% (active)

Q: What about the growth inhibition [4, 7] of the same molecule?
A: 11%

Q: What about the growth inhibition [4, 8] of the same molecule?
A: 11%

Q: And the growth inhibition ([4]; at 50.0 µM)?
A: 35.6%

Q: And the growth inhibition [5, 7]?
A: 6%

Q: What about the growth inhibition [5, 8] of the same molecule?
A: 6%

Q: What about the growth inhibition ([5]; at 50.0 µM) of the same molecule?
A: 36.9%

Q: And the growth inhibition [6, 7]?
A: 14%

Q: What about the growth inhibition [6, 8] of the same molecule?
A: 14%

Q: And the growth inhibition ([6]; at 50.0 µM)?
A: 33.4%

Q: What does the source list for `CC(NC(=O)C(Cc1ccccc1)NC(=O)c1ccc[n+](Cc2ccccc2)c1)C(N)=O` (configuration not stated)?
A: growth inhibition [1, 7]: 0%; growth inhibition [1, 8]: -5%; growth inhibition ([1]; at 50.0 µM): 0.65%; growth inhibition [2, 7]: 0%; growth inhibition [2, 8]: -2%; growth inhibition ([2]; at 50.0 µM): -3.05%; growth inhibition [3, 7]: -1%; growth inhibition [3, 8]: 3%; growth inhibition ([3]; at 50.0 µM): -9.9%; growth inhibition [4, 7]: 0%; growth inhibition [4, 8]: -1%; growth inhibition ([4]; at 50.0 µM): -4.7%; growth inhibition [5, 7]: 1%; growth inhibition [5, 8]: -11%; growth inhibition ([5]; at 50.0 µM): -1.9%; growth inhibition [6, 7]: -1%; growth inhibition [6, 8]: -2%; growth inhibition ([6]; at 50.0 µM): 28.1%

Q: Which growth inhibition [1, 7] does the source give for `CC(C)(C)CCCC(C(=O)O)c1ccccc1` (configuration not stated) here?
A: 0%

Q: What about the growth inhibition [1, 8] of the same molecule?
A: 50%

Q: And the growth inhibition ([1]; at 50.0 µM)?
A: 82.6% (active)

Q: And the growth inhibition [2, 7]?
A: -10%

Q: What about the growth inhibition [2, 8] of the same molecule?
A: 54%

Q: And the growth inhibition ([2]; at 50.0 µM)?
A: 75.8% (active)

Q: What about the growth inhibition [3, 7] of the same molecule?
A: -2%

Q: And the growth inhibition [3, 8]?
A: 31%

Q: And the growth inhibition ([3]; at 50.0 µM)?
A: 63%

Q: What about the growth inhibition [4, 7] of the same molecule?
A: -10%

Q: And the growth inhibition [4, 8]?
A: 60%

Q: What about the growth inhibition ([4]; at 50.0 µM) of the same molecule?
A: 76.8% (active)

Q: What about the growth inhibition [5, 7] of the same molecule?
A: -7%

Q: And the growth inhibition [5, 8]?
A: 57%

Q: What about the growth inhibition ([5]; at 50.0 µM) of the same molecule?
A: 55.1%

Q: What about the growth inhibition [6, 7] of the same molecule?
A: -7%

Q: And the growth inhibition [6, 8]?
A: 49%

Q: What about the growth inhibition ([6]; at 50.0 µM) of the same molecule?
A: 85.1% (active)

Q: With `Cc1cc(Cc2ccccc2Cl)ccc1O` as the molecule, how does the growth inhibition [1, 7] read?
A: -3%

Q: And the growth inhibition [1, 8]?
A: 99% (active)

Q: And the growth inhibition ([1]; at 50.0 µM)?
A: 99.2% (active)

Q: What about the growth inhibition [2, 7] of the same molecule?
A: -9%

Q: And the growth inhibition [2, 8]?
A: 100% (active)

Q: What about the growth inhibition ([2]; at 50.0 µM) of the same molecule?
A: 99.6% (active)

Q: And the growth inhibition [3, 7]?
A: -3%

Q: What about the growth inhibition [3, 8] of the same molecule?
A: 99% (active)

Q: What about the growth inhibition ([3]; at 50.0 µM) of the same molecule?
A: 99.5% (active)

Q: And the growth inhibition [4, 7]?
A: -17%

Q: And the growth inhibition [4, 8]?
A: 99% (active)

Q: What about the growth inhibition ([4]; at 50.0 µM) of the same molecule?
A: 99% (active)

Q: And the growth inhibition [5, 7]?
A: -6%

Q: And the growth inhibition [5, 8]?
A: 98% (active)

Q: What about the growth inhibition ([5]; at 50.0 µM) of the same molecule?
A: 99.4% (active)

Q: What about the growth inhibition [6, 7] of the same molecule?
A: -4%

Q: And the growth inhibition [6, 8]?
A: 100% (active)

Q: And the growth inhibition ([6]; at 50.0 µM)?
A: 95.5% (active)

Q: Which results are given for `NC(=S)N/N=C1\CCCCc2ccccc21`?
A: growth inhibition [1, 7]: 5%; growth inhibition [1, 8]: 85% (active); growth inhibition ([1]; at 50.0 µM): 85.7% (active); growth inhibition [2, 7]: -19%; growth inhibition [2, 8]: 83% (active); growth inhibition ([2]; at 50.0 µM): 89.5% (active); growth inhibition [3, 7]: 4%; growth inhibition [3, 8]: 87% (active); growth inhibition ([3]; at 50.0 µM): 83.8% (active); growth inhibition [4, 7]: 13%; growth inhibition [4, 8]: 80% (active); growth inhibition ([4]; at 50.0 µM): 83.8% (active); growth inhibition [5, 7]: 17%; growth inhibition [5, 8]: 88% (active); growth inhibition ([5]; at 50.0 µM): 79.1% (active); growth inhibition [6, 7]: 5%; growth inhibition [6, 8]: 91% (active); growth inhibition ([6]; at 50.0 µM): 84.2% (active)

Q: Which results are given for `CC(C)CCN1CCC2(CCCCC2)CC1`?
A: growth inhibition [1, 7]: 4%; growth inhibition [1, 8]: 1%; growth inhibition ([1]; at 50.0 µM): 40.5%; growth inhibition [2, 7]: 5%; growth inhibition [2, 8]: -6%; growth inhibition ([2]; at 50.0 µM): 24.1%; growth inhibition [3, 7]: 6%; growth inhibition [3, 8]: 0%; growth inhibition ([3]; at 50.0 µM): 51.3%; growth inhibition [4, 7]: 7%; growth inhibition [4, 8]: -5%; growth inhibition ([4]; at 50.0 µM): 88.3% (active); growth inhibition [5, 7]: 2%; growth inhibition [5, 8]: -3%; growth inhibition ([5]; at 50.0 µM): 59.5%; growth inhibition [6, 7]: 5%; growth inhibition [6, 8]: 3%; growth inhibition ([6]; at 50.0 µM): 66.3%

Q: For `CCCCCCCCCCCCCCCC[N+](C)(C)CC(=O)O`, which growth inhibition [1, 7] is on record?
A: 6%

Q: What about the growth inhibition [1, 8] of the same molecule?
A: 92% (active)

Q: What about the growth inhibition ([1]; at 50.0 µM) of the same molecule?
A: -12.2%

Q: And the growth inhibition [2, 7]?
A: 7%

Q: What about the growth inhibition [2, 8] of the same molecule?
A: 98% (active)

Q: What about the growth inhibition ([2]; at 50.0 µM) of the same molecule?
A: 1.2%

Q: And the growth inhibition [3, 7]?
A: 19%

Q: And the growth inhibition [3, 8]?
A: 97% (active)

Q: What about the growth inhibition ([3]; at 50.0 µM) of the same molecule?
A: -1.4%

Q: What about the growth inhibition [4, 7] of the same molecule?
A: 2%

Q: And the growth inhibition [4, 8]?
A: 94% (active)

Q: What about the growth inhibition ([4]; at 50.0 µM) of the same molecule?
A: 88.4% (active)

Q: And the growth inhibition [5, 7]?
A: 0%

Q: What about the growth inhibition [5, 8] of the same molecule?
A: 96% (active)

Q: What about the growth inhibition ([5]; at 50.0 µM) of the same molecule?
A: 99% (active)

Q: And the growth inhibition [6, 7]?
A: 5%

Q: And the growth inhibition [6, 8]?
A: 97% (active)

Q: And the growth inhibition ([6]; at 50.0 µM)?
A: 7.85%

Q: Which results are given for `COC(C)(C)[C@@H]1CCCN1C1=C(C)C(=O)OC1`?
A: growth inhibition [1, 7]: 97% (active); growth inhibition [1, 8]: 99% (active); growth inhibition ([1]; at 50.0 µM): 46.6%; growth inhibition [2, 7]: 85% (active); growth inhibition [2, 8]: 99% (active); growth inhibition ([2]; at 50.0 µM): 69.3%; growth inhibition [3, 7]: 61%; growth inhibition [3, 8]: 99% (active); growth inhibition ([3]; at 50.0 µM): 78.5% (active); growth inhibition [4, 7]: 43%; growth inhibition [4, 8]: 99% (active); growth inhibition ([4]; at 50.0 µM): 24.6%; growth inhibition [5, 7]: 89% (active); growth inhibition [5, 8]: 99% (active); growth inhibition ([5]; at 50.0 µM): 46.6%; growth inhibition [6, 7]: 90% (active); growth inhibition [6, 8]: 99% (active); growth inhibition ([6]; at 50.0 µM): 75.8% (active)

Q: Which growth inhibition [1, 7] does the source give for `CCCCc1c2c(nc3c1CC/C(=C\c1ccccc1)C3=O)CCCC2` here?
A: -23%

Q: What about the growth inhibition [1, 8] of the same molecule?
A: 97% (active)

Q: What about the growth inhibition ([1]; at 50.0 µM) of the same molecule?
A: 65.8%

Q: And the growth inhibition [2, 7]?
A: -7%

Q: What about the growth inhibition [2, 8] of the same molecule?
A: 98% (active)

Q: And the growth inhibition ([2]; at 50.0 µM)?
A: 48.5%

Q: And the growth inhibition [3, 7]?
A: -11%

Q: And the growth inhibition [3, 8]?
A: 97% (active)

Q: What about the growth inhibition ([3]; at 50.0 µM) of the same molecule?
A: 69.6%

Q: What about the growth inhibition [4, 7] of the same molecule?
A: -1%

Q: What about the growth inhibition [4, 8] of the same molecule?
A: 97% (active)

Q: And the growth inhibition ([4]; at 50.0 µM)?
A: 38%

Q: And the growth inhibition [5, 7]?
A: -1%

Q: And the growth inhibition [5, 8]?
A: 98% (active)

Q: And the growth inhibition ([5]; at 50.0 µM)?
A: 54%

Q: And the growth inhibition [6, 7]?
A: -19%

Q: And the growth inhibition [6, 8]?
A: 97% (active)

Q: What about the growth inhibition ([6]; at 50.0 µM) of the same molecule?
A: 49.7%
